Assay outcomes as filed in PubChem BioAssay.
Only some compounds are listed: those with a hit (about 1.9% of all), similar ones and a draw of the others.
sEH inh = inhibitors of human soluble epoxide hydrolase. P34913. recombinant human sEH enzymatic activity assay. inhibition, % at 2 µM. 91,000 tested, 0.34% active; in the data active = inhibition above about 80%
Target sequence (P34913 whole entry, looked up): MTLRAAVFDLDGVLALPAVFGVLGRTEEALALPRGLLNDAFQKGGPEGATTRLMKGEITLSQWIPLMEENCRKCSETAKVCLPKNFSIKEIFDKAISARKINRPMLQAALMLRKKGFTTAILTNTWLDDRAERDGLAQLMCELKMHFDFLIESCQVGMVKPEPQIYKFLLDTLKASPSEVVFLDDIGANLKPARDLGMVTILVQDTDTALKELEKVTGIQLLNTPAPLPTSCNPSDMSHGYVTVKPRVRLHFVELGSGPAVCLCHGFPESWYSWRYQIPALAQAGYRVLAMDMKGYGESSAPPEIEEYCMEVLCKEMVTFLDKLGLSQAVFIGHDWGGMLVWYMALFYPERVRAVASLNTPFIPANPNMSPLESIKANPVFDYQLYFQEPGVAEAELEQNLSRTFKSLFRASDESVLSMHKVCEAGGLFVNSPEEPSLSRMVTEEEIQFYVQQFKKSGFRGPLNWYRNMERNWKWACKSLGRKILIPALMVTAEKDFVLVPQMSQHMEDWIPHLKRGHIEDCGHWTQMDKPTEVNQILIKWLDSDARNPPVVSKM
SDO1 yeast rescue = compounds rescuing growth of sdo1-depleted yeast, bone marrow failure model; S. cerevisiae sdo1-depleted JHY4D growth rescue, OD600 30 h; active compounds read high; pdr5 snq2 efflux-pump mutant strain; z-score at 10 µM; 140,000 tested, 0.21% active;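 active = z-score above 3 at both the 24 hr and the 30 hr optical density reads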;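 also: z-score against mean and SD of all compound wells on the same plate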
Measles CPE = protection of cells from measles virus | AID 841 | Measles virus-infected cells, CPE protection, absorbance | protection (pct of control), % at 4 µM | 140,000 tested, 1.5% active; in the data active = protection mostly above about 24%, no sharp cut-off; inactive = mostly below about 26%
sEH act = activators of human soluble epoxide hydrolase | P34913 | purified human sEH enzymatic activity, activator screen | activation, % at 2 µM | 91,000 tested, 0.04% active; in the data active = activation above about 37%
* marks the source's active call; other numbers are inactive results; / = no result shown.

SMILES | sEH inh | SDO1 yeast rescue | Measles CPE | sEH act
CCC(C)NCCOCCSc1ccc(Cl)cc1 (configuration not stated) | 7.7 | -0.22 | 52.0* | -9.1
COc1cc(/C=N/NC(=O)Cc2ccccc2)ccc1Oc1ccc([N+](=O)[O-])cc1[N+](=O)[O-] | / | -0.69 | 42.6* | /
CN(C)/C=N/c1ncc(C(=O)c2ccc3ccccc3c2)s1 | -49.1 | -0.49 | 11.3 | 48.5*
COC(=O)Cn1cnc2c(C#N)c3n(c2c1=O)CCCCC3 | -8.6 | 0.36 | 8.9 | 8.2
O=C(COc1ccccc1)N1CCN=C1c1ccccc1 | -8.1 | 0.36 | 4.7 | 12.2
Fc1ccc(-c2ccc(/C=N\n3cnnc3)o2)cc1Cl | / | 0.12 | 6.7 | /
Cc1ccc2nsnc2c1S(=O)(=O)NCc1cccnc1 | -2.0 | 0.64 | 39.1* | -0.2
CCCn1c(N2CCN(CC(=O)NCc3cccs3)CC2)nc2ccccc21 | -0.7 | 1.19 | 60.7* | -1.4
CS(=O)(=O)c1ccc(Sc2nc3ccccc3[nH]2)c([N+](=O)[O-])c1 | 2.5 | 0.76 | 1.4 | -1.3
COc1ccc(-n2c(C)n[nH]c2=O)cc1OC | -8.8 | 0.86 | 1.3 | 9.9
CCc1ccc(CN(C)CCc2ccccn2)cc1 | / | 1.08 | 3.7 | /
Cc1ccccc1OCCCC(=O)Nc1nccs1 | -9.7 | -0.34 | 2.3 | 7.7
CCOC(=O)N1CCC(N2Cc3cccc(C(=O)NCC4CCN(CC(C)C)C4)c3C2=O)CC1 (configuration not stated) | -5.5 | 0.53 | 2.5 | 3.9
O=C(c1ccc(F)cc1)N1CCN(c2cc(=O)[nH]nc2-c2ccccc2)CC1 | 11.5 | 0.84 | 39.5* | -9.4
CCn1c(CCNC(=O)c2cccs2)nnc1SCC(=O)Nc1nc(-c2ccccc2)cs1 | 12.3 | 0.09 | 34.5* | -11.8
Cc1ccc(C2CC(c3ccc(F)cc3)Nc3nc(N)nn32)cc1 (configuration not stated) | / | 0.4 | 2.8 | /
COc1cc(NC(=O)C2CCCCC2)c(OC)cc1NC(=O)CN1CCCCC1 | -17.8 | 0.21 | 47.4* | 16.6
CC1CC(C)CN(C(=O)c2ccc3c(=O)n(Cc4ccc5c(c4)OCO5)c(=S)[nH]c3c2)C1 (configuration not stated) | 84.6* | -1.03 | 18.1 | -84.1
CCOC(=O)C1CCCN(C(=O)c2ccc3c(=O)n(CCOC)c(=S)[nH]c3c2)C1 (configuration not stated) | 10.2 | -0.48 | 27.9* | -10.6
Cc1noc2c1C(c1ccc(N(C)C)cc1)C1=C(CC(C)(C)CC1=O)N2 (configuration not stated) | 12.4 | -0.71 | 9.2 | -12.7
CCCCCOC(=O)Cc1c(O)c2ccccc2[nH]c1=O | -10.2 | 0.43 | 4.2 | 8.9
O=C1Nc2ccc(Cl)cc2/C1=C/C1CC=CCC1 (configuration not stated) | / | -1.07 | 28.7 | /
CC(C)n1c2ccccc2c2nc3ccccc3nc21 | 6.6 | -1.72 | 16.7 | -8.3
Cc1noc(C)c1C(=O)NCCCc1ccccc1 | / | 0.22 | 38.1* | /
CC(=O)N1CC(=O)N=C1SCC(=O)Nc1nc(-c2ccccc2)c(-c2ccccc2)s1 | / | -1.12 | -0.6 | /
SMILES | sEH inh | SDO1 yeast rescue | Measles CPE | sEH act
Cn1c(=O)c2c(nc(CN3CCOCC3)n2CCCc2ccccc2)n(C)c1=O | 5.1 | 0.58 | 12.1 | -4.8
O=C(NC1CCN(C(=O)N2c3ccccc3Sc3ccccc32)CC1)c1ccccc1F | 18.5 | -1.95 | 40.7* | -16.2
COc1cccc(N2C(=O)CC(N3CCN(C(=O)c4ccco4)CC3)C2=O)c1 (configuration not stated) | 0.8 | 0.22 | 73.5* | 1.2
Cc1ccc(N(CC(=O)NC2CCCCC2)C(=O)c2ccc(C)s2)cc1 | 81.0* | -1.14 | 9.4 | -80.4
CCOc1ccc(NC(=O)CSc2nnc(-c3ccccn3)n2N)cc1 | 9.5 | -0.09 | 3.3 | -8.3
Cc1ccccc1C(=O)Nc1cc(S(=O)(=O)N2CCCCC2)ccc1N1CCN(C)CC1 | / | 0.14 | 33.1* | /
O=C(NCCCN1CCCC1=O)c1cccc(C(F)(F)F)c1 | 2.6 | 0.37 | 3.2 | 1.1
CCCCCn1c(SCC2CCCO2)nc2cc(C(=O)N3CCC(C(N)=O)CC3)ccc2c1=O (configuration not stated) | / | 1.32 | 55.2* | /
CC(=O)N1CCc2cc(C(=O)CN3CCC(C)CC3)ccc21 | / | 1.1 | 35.4* | /
COc1cc(/C=N/NC(=O)CN2CCCCC2)ccc1OCc1ccccc1 | / | -0.04 | 33.6* | /
CS(=O)(=O)c1nc(-c2ccccc2)c(-c2ccccc2)[nH]1 | / | -0.79 | 3.3 | /
Cc1cccc(NC(=O)c2cc3c(n(-c4ccccc4)c2=O)CCCC3=O)n1 | 14.0 | -0.4 | 1.1 | -12.9
O=C(N/N=C/c1cccc([N+](=O)[O-])c1)c1cc2ccccc2o1 | / | -0.68 | 11.6 | /
